# This is a sample that favours compounds with a hit; in the whole collection about 4.8% have one here.
# NR1D1 modulator – modulators of Rev-erb alpha DNA binding, primary screen, biochemical, FITC-DNA, fluorescence polarization, uHTS. Nuclear receptor subfamily 1 group D member 1 (Homo sapiens), P20393. Rev-erbα–FITC-DNA binding, 90 min. activity, % at 10 µM. 370,000 compounds, 0.79% hits. AID 1259318, 2017;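 active = activity above about 14%, limit read from the data; passing the limit was not always enough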;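 note: 0% = DMSO wells with 35 nM protein and 100% = DMSO wells with 750 nM protein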
# Target sequence (P20393 whole entry, looked up): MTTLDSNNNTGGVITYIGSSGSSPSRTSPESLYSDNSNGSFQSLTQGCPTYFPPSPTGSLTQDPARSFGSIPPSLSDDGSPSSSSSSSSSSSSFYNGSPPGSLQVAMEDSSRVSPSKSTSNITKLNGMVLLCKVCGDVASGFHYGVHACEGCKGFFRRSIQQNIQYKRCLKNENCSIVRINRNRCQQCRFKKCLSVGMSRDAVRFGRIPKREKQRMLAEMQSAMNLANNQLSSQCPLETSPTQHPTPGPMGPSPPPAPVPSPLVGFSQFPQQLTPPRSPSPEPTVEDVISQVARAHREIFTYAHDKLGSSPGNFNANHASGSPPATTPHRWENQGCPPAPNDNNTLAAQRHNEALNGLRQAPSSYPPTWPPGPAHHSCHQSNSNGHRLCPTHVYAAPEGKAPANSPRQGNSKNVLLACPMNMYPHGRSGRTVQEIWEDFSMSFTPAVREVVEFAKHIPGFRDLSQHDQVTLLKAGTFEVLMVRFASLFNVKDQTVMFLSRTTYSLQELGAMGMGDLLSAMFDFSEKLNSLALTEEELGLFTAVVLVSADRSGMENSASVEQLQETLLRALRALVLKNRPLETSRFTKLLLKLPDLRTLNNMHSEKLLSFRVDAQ
# hgDAF-12 ag – H. glycines DAF-12 receptor agonists, primary screen, cell-based, luminescence, HEK293, GAL4 fusion, UAS-luciferase; Nuclear hormone receptor DAF-12 (Heterodera glycines), GAL4 fusion; HEK293 GAL4-hgDAF12 UAS-luciferase reporter, agonist luminescence; normalized to butyrate control; activation, % at 6.8 µM; 370,000 compounds, 1.8% hits;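 active = activation above a cutoff set at the mean of all screened compounds plus 3 SD, cut at about 10% in these data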;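 note: 0% = DMSO wells and 100% = sodium butyrate wells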
# DAX1 inh-1 – DAX1 (NR0B1) inhibitors, primary screen, cell-based, HEK293, Gal4-DAX1, luciferase luminescence; Nuclear receptor subfamily 0 group B member 1 (Homo sapiens), P51843; HEK293 Gal4-DAX1 luciferase reporter; inhibition, % at 6.75 µM; 340,000 compounds, 0.99% hits; AID 504766, 2011;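 active = inhibition above the mean over all tested compounds plus 3 SD, cut at about 4.2% in these data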;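 note: 0% = DAX1-transfected cells with DMSO and 100% = empty-vector control cells with DMSO; inhibition shows as a rise in luminescence from relieved DAX1 repression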
# hcDAF-12 act – H. contortus DAF-12 nuclear receptor activators, primary screen, cell-based, luminescence, HEK293, lit1-tk-luc reporter; 370,000 compounds, 1.4% hits; activation, % at 6.8 µM; HEK293 hcDAF-12 lit1-tk-luc reporter; 0% DMSO, 100% Δ7-dafachronic acid;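 active = activation above the mean of all tested compounds plus 3 SD, cut at about 5.5% in these data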;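 note: 100% = response to 3 µM Δ7-dafachronic acid high control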
# ssDAF-12 act – S. stercoralis DAF-12 nuclear receptor activators, primary screen, cell-based, luminescence, HEK293, GRIP1 co-expression, lit1-tk-luc | Nuclear hormone receptor DAF-12 (Strongyloides stercoralis) | HEK293 ssDAF-12/GRIP1 lit1-tk-luc reporter; % of 3 µM dafachronic acid response | activation, % at 6.8 µM | 370,000 compounds, 1% hits | AID 652126, 2013;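 active = activation above the mean over all tested compounds plus 3 SD, cut at about 0.9% in these data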;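 note: 0% = DMSO-only wells and 100% = 3 µM delta7-dafachronic acid wells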
# DAX1 inh-2 – DAX1 (NR0B1) inhibitors on StAR promoter, primary screen, cell-based, luminescence, SF-1 (NR5A1), full-length DAX-1. AID 652010, 2013. HEK293T StAR-luciferase reporter, SF-1/DAX-1 repression relief. 370,000 compounds, 1.1% hits. inhibition, % at 6.8 µM;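 active = inhibition above the mean over all tested compounds plus 3 SD, cut at about 3.6% in these data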;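 note: 0% = DAX-1 cells with DMSO and 100% = cells lacking DAX-1 with DMSO; higher inhibition means more luminescence from relief of DAX-1 repression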
# NR1D1 mod conf – modulators of Rev-erb alpha DNA binding, confirmation, biochemical, FITC-DNA, fluorescence polarization, single point. 3,000 compounds, 61% hits. shares compounds with NR1D1 modulator. AID 1259319, 2017. activation, % at 25 µM. 90 min;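 active = activation at or above a set limit, or at least 3 SD above the negative control mean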;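 note: 0% = 35 nM protein with DMSO and 100% = 750 nM protein high control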
# RORg DNA counter – modulation of RORgamma DNA binding, dose response, counter-screen for Rev-erb alpha modulator project, biochemical, fluorescence polarization, FITC-DNA; shares compounds with NR1D1 modulator; purified RORgamma protein-FITC-DNA binding; IC50, µM; 910 compounds, 8% hits; AID 1259320, 2017;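 active = Compounds whose fitted half-maximal concentration for disrupting protein-DNA binding is below 10 micromolar; the record names Rev-erb in its text, so the target is in doubt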
# * hit, by the source's call; i = inactive; · = no result shown; + = active, no number.
SMILES,NR1D1 modulator,hgDAF-12 ag,DAX1 inh-1,hcDAF-12 act,ssDAF-12 act,DAX1 inh-2,NR1D1 mod conf,others
CC(=O)Nc1c2c(nn1-c1ccccc1C)CSC2,-2,-1,0,-1,-1,2,·,
COC(=O)c1cc(Cl)c(NC(=O)c2cc3ccccc3o2)cc1OC,28*,1,2,0,-1,0,0,
Cc1ccccc1NC(=O)c1ccc2c(c1)OCCO2,4,6,0,2,-1,1,·,
O=C(N[C@H]1C[C@@H]2O[C@H](CO)CC[C@@H]2O[C@@H]1CCc1ccc(-c2cccnc2)cc1)c1cccc(F)c1,-10,2,·,0,0,-1,·,
CSc1ccc(-c2ccc3c(c2)c(Sc2ccccc2)c(-c2ccccc2)n3C)cc1,17*,-2,·,-2,-1,1,25*,
O=C(Nc1cccc(C(F)(F)F)c1)OCCCN1CCC2(CCC(c3ccccc3)CC2)C1=O (stereo not drawn),-2,1,·,-1,-1,-1,·,
COC(=O)[C@]12C[C@H](CC(=O)NCc3ccc(C)o3)C(=O)N(Cc3ccco3)C1=C[C@H](C1CCCC1)O[C@@H]2C,6,-5,·,-2,-1,-1,·,
CC1=N/C(=C\c2ccc([N+](=O)[O-])cc2)C(=O)N1c1ccc(C)c(Cl)c1,3,1,·,0,-2,0,·,
Cc1nc(SCC(=O)NCCc2ccccc2)c2oc3ccccc3c2n1,+,0,-1,-1,0,0,+,RORg DNA counter=>40
CCOc1ccc(C(=O)Nc2ccc(S(=O)(=O)Nc3nccc(C)n3)cc2)cc1OCC,3,1,-1,-1,-1,0,·,
COC(=O)[C@]12C[C@H](CC(=O)NCc3cccc(C(F)(F)F)c3)C(=O)N(Cc3ccc4c(c3)OCO4)C1=C[C@H](C(C)(C)C)O[C@@H]2C,-3,2,·,2,-1,0,·,
Cc1cccc2c(C(=O)n3cccn3)cc(-c3ccccc3Cl)nc12,31*,-1,0,3,-1,1,7,
O=C[C@H](O)[C@@H](O)[C@H](O)[C@H](O)CO,3,·,·,·,·,·,·,
FC(F)(F)c1ccccc1C(C#Cc1ccccc1)NCc1ccc2c(c1)OCO2 (stereo not drawn),2,0,·,-2,0,-1,·,
Brc1ccc(NC2=Nc3ccccc3CC2)cc1,-2,4,1,3,-1,2,·,
COC(=O)c1ccc2c(=O)n3c(nc2c1)SCC(c1ccccc1)=N3,80*,5,-1,0,0,1,4,
Cc1ccc(-n2nc(C(=O)c3ccccc3)n3c(=O)cc(-c4ccccc4)nc23)cc1,49*,1,1,-2,-1,0,16,
CCOC(=O)c1nn(-c2ccc(Cl)cc2)c2nc(-c3ccc(C)cc3)c(C#N)c(=O)n12,36*,0,0,-1,-2,-1,37*,RORg DNA counter=>40
C=C1CC2C3C=C(C)C4=CC(=O)CC[C@]4(C)C3CC[C@]2(C)[C@@]1(OC(C)=O)C(C)=O (stereo partly drawn),1,·,·,·,·,·,·,
CN(C)c1ccc(C=C2SC(=S)NC2=O)cc1,48*,3,1,2,0,1,35*,RORg DNA counter=>40
Cc1ccccc1OCC(=O)Nc1ccccc1N1CCCCC1,17*,2,0,-1,-1,0,17,
C=C(C)[C@@H]1CC=C(C)CC1,-3,·,·,·,·,·,·,
COC(=O)C1=C(C)N(Cc2cccc(C(F)(F)F)c2)C(=NCc2cc(OC)c(OC)c(OC)c2)NC1c1cccc(C(F)(F)F)c1 (stereo not drawn),-3,-2,·,-1,-1,-1,·,
COc1ccc(-c2ccc3c(N)c(C(=O)c4cccc(OC)c4)sc3n2)cc1,1,4,0,0,0,0,·,
CN1C(=O)c2cc(NS(=O)(=O)c3ccc(F)cc3)ccc2OC[C@H]2O[C@@H](CC(=O)NCC(F)(F)F)CC[C@@H]21,130*,-3,·,-1,-1,-1,79*,RORg DNA counter=7.2*
SMILES,NR1D1 modulator,hgDAF-12 ag,DAX1 inh-1,hcDAF-12 act,ssDAF-12 act,DAX1 inh-2,NR1D1 mod conf,others
CC(C)(C)c1ccc(-c2nnc3sc(-c4ccccn4)nn23)cc1,22*,-9,-1,-6,-3,-3,21*,
O=C(CSc1nnc(-c2ccccc2)n1-c1ccc(Cl)cc1)c1ccc(Cl)cc1,2,-3,·,-2,-1,0,·,
COc1ccc2c(-c3ccccc3)cc(SCC(=O)NC(N)=O)nc2c1,40*,1,1,-1,-1,0,14,
Cc1nc(N2CCN(c3ccccn3)CC2)c2c(C)c(C(=O)Nc3ccc(F)cc3Cl)sc2n1,34*,-1,0,0,-1,0,20*,
Cc1cc(C(F)(F)F)c2c(N)c(C(=O)Nc3cc(C)on3)sc2n1,86*,3,3,-2,-2,0,60*,RORg DNA counter=>40
COC(=O)c1ccccc1NC(=O)C1=CC(c2cccs2)=NS(=O)(=O)N1C,52*,-3,0,2,-1,0,32*,RORg DNA counter=3*
CCCC(=O)N(c1ccc(OCC)cc1)S(=O)(=O)c1ccc2c3c(cccc13)C(=O)N2C,43*,0,-1,-2,-1,0,17,
Cc1ccc2nc(N3CCN(c4cccc(C)c4C)CC3)c3nnnn3c2c1,28*,2,3,2,-1,0,71*,RORg DNA counter=>40
O=S1(=O)c2ccc(N3CCSCC3)cc2Oc2ccccc2CN1Cc1cn(Cc2cccc(C(F)(F)F)c2)nn1,18*,-1,·,-2,-1,-1,10,
COCCN(Cc1cc2cc(C)ccc2n2nnnc12)C(=S)Nc1ccccc1C,87*,-1,1,-2,-1,0,40*,RORg DNA counter=>40
Cc1ccc(-c2nc3c(c(=O)c4ccccc4n3C)c(=O)n2-c2ccccc2)cc1,26*,1,0,2,0,0,19*,
Cc1cc(NC(=O)CSc2nnc(-c3ccncc3)n2Cc2ccccc2)n(-c2ccccc2)n1,-2,0,-1,0,0,0,·,
